# Source: PubChem BioAssay (Tox21)
# Where “and” joins values, the source holds several entries; their conditions need not be identical. Equal entries are not always repeated. Records with an inconclusive call do not appear. A call without a number means that no potency is given here. Some structures have more than one record in an assay (separate samples or runs), and their calls can disagree. Calls of active or inactive are those of the source. Unless noted, the call rests on the fitted dose curve; in most records, active means well fitted curve in the direction sought with a large enough effect in the repeat runs; inconclusive means weak or mixed curves; inactive means no such curve, though single readings can be large; an effect the other way counts as inactive or inconclusive.
# Columns and labels:
# [1] = qHTS assay to identify small molecule antagonists of the glucocorticoid receptor (GR) signaling pathway - cell viability counter screen (AID 720693); further: nearly all actives have a fitted effect of over 55% in size
# [2] = qHTS assay for identifying genotoxic compounds that show differential cytotoxicity against isogenic chicken DT40 cell lines with known DNA damage response pathways - wild type cell line (AID 743012); further: nearly all actives have a fitted effect of over 60% in size; further: potency means the concentration at half of the fitted maximal effect
# In short: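 Viability of DNA repair-proficient chicken DT40 cells was assessed by CellTiter-Glo luminescence following 40 h compound exposure at 37 C/5% CO2.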
# [3] = qHTS assay for identifying genotoxic compounds that show differential cytotoxicity against isogenic chicken DT40 cell lines with known DNA damage response pathways - Rad54/Ku70 mutant cell line (AID 743015); further: nearly all actives have a fitted effect of over 60% in size; further: potency means the concentration at half of the fitted maximal effect
# [4] = qHTS assay to identify small molecule antagonists of the androgen receptor (AR) signaling pathway - cell viability counter screen (AID 743033; further: nearly all actives have a fitted effect of over 45% in size)
# [5] = qHTS assay for identifying genotoxic compounds that show differential cytotoxicity against isogenic chicken DT40 cell lines with known DNA damage response pathways - Rev3 mutant cell line (AID 743014); further: nearly all actives have a fitted effect of over 55% in size; further: potency means the concentration at half of the fitted maximal effect
# [6] = qHTS assay to identify small molecule antagonists of the androgen receptor (AR) signaling pathway using the MDA cell line - cell viability counter screen (AID 743041; further: nearly all actives have a fitted effect of over 45% in size)
# In short: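 qHTS viability read-out; MDA-kb2 AR-luc; R1881-stimulated; 16 h exposure at 37C, 0% CO2; CellTiter-Fluor, 30 min; fluorescence intensity.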
# [7] = molecular target: Androgen receptor (Homo sapiens) (UniProt P10275); experiment: qHTS assay to identify small molecule antagonists of the androgen receptor (AR) signaling pathway (AID 743035; active means well fitted inhibition curve with a large enough effect in the signal ratio in the repeat runs, not every such curve was filed as active; the % refers to the signal ratio)
# In short: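 Reporter HEK293 cells were exposed to compounds and R1881 overnight (16 h, 37C); beta-lactamase activity was then quantified by FRET fluorescence.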
# [8] = molecular target: Androgen receptor (Homo sapiens) (UniProt P10275); experiment: qHTS assay to identify small molecule agonists of the androgen receptor (AR) signaling pathway (AID 743036; active means well fitted activation curve with a large enough effect in the signal ratio in the repeat runs, with a control signal flat, not every such curve was filed as active; the % refers to the signal ratio)
# In short: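 Reporter line: GeneBLAzer AR-UAS-bla-GripTite (HEK293). Steps: plate cells, 4 h rest, add compounds, 16 h at 37C, add LiveBLAzer B/G substrate, 2 h at RT, read fluorescence.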
# [9] = molecular target: Androgen receptor (Homo sapiens) (UniProt P10275); experiment: qHTS assay to identify small molecule agonists of the androgen receptor (AR) signaling pathway using the MDA cell line (AID 743040; further: nearly all actives have a fitted effect of over 20% in size)
# In short: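 Agonist activity is measured as luciferase luminescence in human MDA-kb2 cells whose MMTV reporter responds to both AR and GR. Compounds in DMSO incubate 16 h at 37C, 0% CO2, and ONE-Glo is read after 30 min.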
# [10] = molecular target: Androgen receptor (Homo sapiens) (UniProt P10275); experiment: qHTS assay to identify small molecule antagonists of the androgen receptor (AR) signaling pathway using the MDA cell line (AID 743042; further: nearly all actives have a fitted effect of over 55% in size)
# In short: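 MDA-kb2 cells (human breast carcinoma, stably carrying an MMTV-luciferase reporter responsive to AR and GR) were plated at 3,000 cells/well and preincubated 5 hr at 37C, then given compound plus R1881 agonist for 16 h. ONE-Glo luminescence was read.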
# Androgen receptor (Homo sapiens), sequence (P10275 whole entry, looked up): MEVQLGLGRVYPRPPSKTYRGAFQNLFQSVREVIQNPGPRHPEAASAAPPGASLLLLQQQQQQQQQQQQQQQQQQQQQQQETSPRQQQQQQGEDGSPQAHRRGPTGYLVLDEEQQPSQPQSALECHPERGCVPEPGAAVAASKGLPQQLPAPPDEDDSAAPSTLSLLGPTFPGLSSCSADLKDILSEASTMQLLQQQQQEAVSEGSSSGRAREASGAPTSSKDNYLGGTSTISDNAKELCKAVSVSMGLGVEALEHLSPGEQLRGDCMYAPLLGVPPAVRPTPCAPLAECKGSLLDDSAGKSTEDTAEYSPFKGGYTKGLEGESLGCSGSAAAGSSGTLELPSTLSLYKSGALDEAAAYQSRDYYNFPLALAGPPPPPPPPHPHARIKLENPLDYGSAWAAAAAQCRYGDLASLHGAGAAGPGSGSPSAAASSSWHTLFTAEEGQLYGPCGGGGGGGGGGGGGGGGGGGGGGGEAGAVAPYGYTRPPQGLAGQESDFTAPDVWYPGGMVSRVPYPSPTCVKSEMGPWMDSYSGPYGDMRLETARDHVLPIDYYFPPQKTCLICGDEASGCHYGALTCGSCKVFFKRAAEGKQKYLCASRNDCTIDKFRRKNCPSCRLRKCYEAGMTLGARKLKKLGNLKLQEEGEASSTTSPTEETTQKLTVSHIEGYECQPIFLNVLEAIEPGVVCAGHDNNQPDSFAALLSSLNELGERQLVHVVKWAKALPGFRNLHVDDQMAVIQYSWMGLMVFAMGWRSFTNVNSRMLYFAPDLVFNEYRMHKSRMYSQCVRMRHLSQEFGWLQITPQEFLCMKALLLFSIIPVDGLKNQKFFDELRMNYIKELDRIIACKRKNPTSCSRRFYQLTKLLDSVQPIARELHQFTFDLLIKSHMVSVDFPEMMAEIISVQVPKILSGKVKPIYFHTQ
SMILES,Potency [1],Potency [2],Potency [3],Potency [4],Potency [5],Potency [6],Potency [7],outcome [8],Potency [9],Potency [10]
O=[Se](O)O,inactive,433 nM (active) and 5.23 µM (active),244 nM (active) and 2.34 µM (active),inactive,–,–,–,–,–,–
COc1cc([C@H]2Oc3cc([C@H]4Oc5cc(O)cc(O)c5C(=O)[C@@H]4O)ccc3O[C@@H]2CO)ccc1O,inactive,inactive,29.8 µM (active) and 48.4 µM (active),inactive,inactive,inactive,–,–,–,–
CC(=O)O[C@]1(C(C)=O)CC[C@H]2[C@@H]3C=C(Cl)C4=CC(=O)CC[C@]4(C)[C@H]3CC[C@@]21C,inactive,10.6 µM (active) and 27.3 µM (active),18.8 µM (active),inactive,11.9 µM (active),inactive,–,–,–,–
C=C[C@H]1CN2CC[C@H]1C[C@H]2[C@H](O)c1ccnc2ccc(OC)cc12,inactive,13.3 µM (active) and 8.41 µM (active) and 54.5 µM (active),26.6 µM (active) and 13.3 µM (active) and 27.3 µM (active),inactive,23.7 µM (active) and 13.3 µM (active) and 27.3 µM (active),inactive,–,–,–,–
CCC(=O)O[C@H]1[C@H](O[C@@H]2[C@@H](C)[C@H](O[C@H]3C[C@@](C)(OC)[C@@H](O)[C@H](C)O3)[C@@H](C)C(=O)O[C@H](CC)[C@@](C)(O)[C@H](O)[C@@H](C)C(=O)[C@H](C)C[C@@]2(C)O)O[C@H](C)C[C@@H]1N(C)C,inactive,40.5 µM (active),inactive and 36.1 µM (active),inactive,inactive and 20.3 µM (active),inactive,–,–,–,–
CC(C)(C)c1cccc(C(C)(C)C)c1O,inactive,inactive,inactive,inactive,inactive,inactive,–,–,–,–
CN1CCOCC1,inactive,inactive,inactive,inactive,inactive,inactive,–,–,–,–
CC[C@]12CCCN3CCc4c(n(c5ccccc45)[C@@](O)(C(=O)OC)C1)[C@@H]32,inactive,inactive,inactive,inactive,–,inactive,inactive,inactive,inactive,inactive
Cc1ccc(S(=O)(=O)O)cc1C,inactive,inactive,inactive,inactive,–,inactive,–,–,–,–
Nc1ccc2c(O)cc(S(=O)(=O)O)cc2c1,inactive,inactive,inactive,inactive,–,–,–,–,–,–
CNC[C@H](O)c1ccc(O)c(O)c1,inactive,29.8 µM (active),–,inactive,inactive,inactive,–,–,–,–
CC1(C)C(C=C(Cl)Cl)C1C(=O)OCc1cccc(Oc2ccccc2)c1 (centres undefined),inactive,inactive,inactive,inactive,–,inactive,inactive,inactive,inactive,inactive
CCCCCCCCCCCCCO,inactive,inactive,inactive,inactive,inactive,inactive,–,–,–,–
COc1ccc2nc(N)sc2c1,inactive,inactive,inactive,inactive,–,inactive,inactive,inactive,inactive,inactive
CC(C)(Oc1ccc(Cl)cc1)C(=O)O,inactive,inactive,inactive,inactive,–,inactive,–,–,–,–
O=C(O)c1cc(=O)[nH]c(=O)[nH]1,inactive,inactive,inactive,inactive,inactive,inactive,–,–,–,–
Cc1ccc(N)c([N+](=O)[O-])c1,inactive,inactive,inactive,inactive,inactive,inactive,–,–,–,–
O=C1OC2(c3ccccc31)c1cc(I)c(O)c(I)c1Oc1c2cc(I)c(O)c1I,inactive,inactive and 9.33 µM (active),17.4 µM (active) and 10.5 µM (active),inactive,–,–,–,–,–,–
Cc1ccc(C(C)(C)C)c(O)c1,inactive,54.5 µM (active),inactive and 43.3 µM (active),–,inactive and 48.6 µM (active),inactive,–,–,–,–
Cc1ccc(S(=O)(=O)NCl)cc1,inactive,inactive,inactive,inactive,inactive,inactive,–,–,–,–
NCCOCCO,inactive,inactive,inactive,inactive,inactive,inactive,–,–,–,–
CCC/C=C/C=O,inactive,inactive,inactive,inactive,–,inactive,inactive,–,–,inactive
CC1=CC(C)(C)Nc2ccccc21,inactive,inactive and 66.8 µM (active),inactive,inactive,–,inactive,–,–,–,–
OC[C@@H](O)[C@@H](O[C@@H]1O[C@H](CO)[C@H](O)[C@H](O)[C@H]1O)[C@H](O)[C@@H](O)CO,inactive,inactive,inactive,inactive,inactive,inactive,–,–,–,–
C=C[Si](OCCOC)(OCCOC)OCCOC,inactive,43.3 µM (active),inactive and 30.6 µM (active),inactive,inactive and 30.6 µM (active),inactive,–,–,–,–
Cc1ccc(C(C)(C)C)cc1,inactive,inactive,inactive,inactive,–,inactive,–,–,–,–
CCCCCC=O,inactive,inactive,inactive,inactive,–,inactive,–,–,–,–
Brc1nc2ccccc2s1,inactive,inactive,inactive,inactive,–,inactive,–,–,–,–
